Measurements: publication PMC4552634, “A New Set of Chemical Starting Points with Plasmodium falciparum Transmission-Blocking Potential for Antimalarial Drug Discovery” (PLoS ONE, 2015)
Where two headings read alike, the source gives them in different places. The whole screen tested about 13,000 compounds, of which about 3,200 (25%) showed an effect of 50% or more. The list shows a part of the results.

System: P. falciparum stage V gametocytes
Set-up: BacTiter-Glo ATP luminescence viability of purified stage V gametocytes in 384-well plates, per cent inhibition versus DMSO
Conditions: 48 h, 5 µM, inhibitor

| SMILES | % Inhibition [%] | % Inhibition (% Inhibition) [%] |
| --- | --- | --- |
| O=c1[nH]ccc2nc(N[C@@H]3CCNC3)nc(Nc3cc(Cl)cc(Cl)c3)c12 [TCMDC-135052] | 102.4 |  |
| O=C(N[C@H](Cc1ccc(Cl)cc1)C(=O)N1CCN(c2ccnc3cc(Cl)ccc23)CC1)[C@H]1Cc2ccccc2CN1 [TCMDC-141498] | 2.012 |  |
| Nc1cccc(C=CC(=O)Nc2ccnc3ccccc23)c1 [TCMDC-139290] | 5.125 |  |
| O=C(Nc1cccc(C(F)(F)F)c1)c1ccc(S(=O)(=O)NCC2CCN(CC3CCCCC3)CC2)cc1 [TCMDC-132776] | 87.8 |  |
| O=C(C=Cc1ccc(C(=O)Nc2ccc(C3=NCCN3)cc2)cc1)Nc1ccc(C2=NCCN2)cc1 [TCMDC-137212] | 61.27 |  |
| Cc1cccc(CC(N)=NCCCCCCN=C(N)Cc2cccc(C)c2)c1 [TCMDC-138135] | -14.49 |  |
| C/C(=C\C(=O)NC1CC1)c1ccccc1OCc1ccccc1 [TCMDC-137859] | -0.1612 |  |
| CCCCCCCc1c(C)[nH]c2c(OC)cccc2c1=O [TCMDC-138016] | 17.32 |  |
| O=c1cc(NCCCNCc2cccc(OC(F)(F)F)c2)[nH]c2ccccc12 [TCMDC-139418] | 80.26 |  |
| CNc1nc(NN=Cc2ccccc2Cl)nc(Nc2cccc(C(F)(F)F)c2)n1 [TCMDC-124188] | -11.55 |  |
| CCC1CN2CCc3c([nH]c4ccccc34)[C@@H]2C[C@@H]1CC1NCCc2cc(OC)c(OC)cc21 (some centres unmarked) [TCMDC-142008] |  | -47.66 |
| Cc1cc2c(cc1C(F)(F)F)N(C(=O)Nc1cc(OCCN(C(C)C)C(C)C)cc(C(F)(F)F)c1)CC2 [TCMDC-140341] | -56.2 |  |
| CC[C@@H]([C@@H](CC(C)C)C(=O)N[C@@H](CCCCNC(=O)OCc1ccccc1)C(=O)Nc1ccccn1)N(O)C=O [TCMDC-137163] | 20.28 |  |
| CCC(C)(C)c1ccc(N2C(N)=NC(N)=NC2(C)C)cc1 [TCMDC-137919] | 8.342 |  |
| COc1ccc(-c2nc(NC(=O)CS(=O)(=O)c3ccc(F)cc3)sc2C)cc1 [TCMDC-123523] | 53.6 |  |
| CCn1cc2c3c(cc(C(=O)N[C@@H](Cc4ccccc4)[C@H](O)CNCc4cccc(OC)c4)cc31)N(C)S(=O)(=O)CC2 [TCMDC-135784] | 29.74 |  |
| COc1ccc(OC)c(-c2ccc(=O)n(CC(=O)Nc3cccc4ccccc34)n2)c1 [TCMDC-125146] | 85.63 |  |
| COc1ccccc1CNc1ccnc(NCCc2cccc(C(F)(F)F)c2)n1 [TCMDC-135117] | 62.08 |  |

| SMILES | % Inhibition [%] | % Inhibition (% Inhibition) [%] |
| --- | --- | --- |
| Cc1ccc(-c2noc(COc3ccccc3C(=O)NC3CCCC3)n2)cc1 [TCMDC-124748] | 47.39 |  |
| COc1cc(C(F)(F)F)cc2[nH]c(CNCCCNc3nc4ccccc4[nH]3)cc12 [TCMDC-140013] | 19.83 |  |
| CN(C)Cc1ccc(-c2cc3c(-c4ccc(CN(C)C)cc4)ccnc3[nH]2)cc1 [TCMDC-132409] | 78.19 |  |
| Cc1cccc(C(=O)Nc2ccnc(N3CCC(N(C)Cc4ccccc4)CC3)c2)c1 [TCMDC-135001] | -20.99 |  |
| COc1ccc(C2CC(=O)C3=C(C2)NC(C)=C(C(=O)OC2CCCC2)C3c2cccc(O)c2)cc1OC (centres unmarked) [TCMDC-125638] | 22.13 |  |
| COC(=O)c1cccc(CNCc2ccc(-c3ccc(-c4nc5ccc(F)cc5[nH]4)s3)cc2)c1 [TCMDC-132951] | -33.43 |  |
| COc1ccc(Cn2c(Nc3cccc(C(F)(F)F)c3)nc3cc(C(=O)NC4CC4)cnc32)cc1Cl [TCMDC-138554] | -4.933 |  |
| CCCc1cc(Cc2cnc(N)nc2N)ccc1OCCCCCC(=O)O [TCMDC-137231] | -22.54 |  |
| Cc1[nH]c(C)c(-c2ccc(Cl)cc2)c(=O)c1I [TCMDC-137424] | 41.94 |  |
| COc1ccc(NC(=O)Nc2ccc(-c3ccncc3)c(C(F)(F)F)c2)cc1N1CCN(C)CC1 [TCMDC-139213] | -9.659 |  |
| Oc1ccc(CCNc2nc(NCCCOc3ccccc3-c3cccnc3)nc(N3CCNCC3)n2)cc1 [TCMDC-134137] | 19.58 |  |
| CC1CC(C)CN(CC(O)CNC(=O)Nc2ccc(Br)cc2)C1 (stereo not drawn) [TCMDC-134636] | 5.991 |  |
| CS(=O)(=O)Cc1ccc(Nc2nccc(N3CCCc4cc(NC(=O)Nc5cccc(C(F)(F)F)c5)ccc43)n2)cc1 [TCMDC-134309] | 69.84 |  |
| O=C(Nc1ccc(OC2CCN(Cc3ccsc3)C2)c(Cl)c1)c1ccco1 (centres unmarked) [TCMDC-133950] | 41.88 |  |
| O=C(Nc1cccc(-c2cccc(-c3nc4ccccc4[nH]3)c2)c1)c1cccnc1 [TCMDC-136928] | 76.9 |  |
| CCC(=O)c1cc(C(=O)NCCc2cccc(OC)c2)ccc1OC [TCMDC-140139] | 9.268 |  |
| CN1CCC(NCc2ccc(-c3cccc(-c4nc5ccccc5[nH]4)c3)cc2)CC1 [TCMDC-132551] | 85.21 |  |
